The text below walks through data of PubChem BioAssay AID624354 (Sanford-Burnham Center for Chemical Genomics, 2012).

Out of some 360,000 compounds screened, about 3,800 (1.1%) were called active. Only a selection was taken, and actives are over-represented in it overall. Values without a mark were called inactive.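 How the source made its calls: active means compounds causing at least 50% loss of cell viability in the single-dose screen, relative to plate controls; inactive means the rest.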

This test is described as follows: TRAIL-exposed caspase-8 expressing cell killing – NB7+C8 cells, ATPlite luminescence, TRAIL sensitizer project, primary screen (AID 624354). The settings on record: at 10 µM, stronger effect = higher value. Background: ATP-based viability assays read luminescence as a measure of living cells.
On to `CS(=O)(=O)c1ccc2c(c1)SC1=NC(=O)/C(=C/c3ccco3)C(=N)N12`, for which the inhibition (viability loss, TRAIL sensitization) was 11.3%. In the case of `Cc1ccc(SC(=O)COc2ccc(C)c(C)c2)cc1`, the inhibition (viability loss, TRAIL sensitization) is 3.37%.

`Cc1cnc(NC(=O)c2ccccn2)s1`: the inhibition (viability loss, TRAIL sensitization) is 56% (active).

Turning to `Cn1nc(-c2ccccc2)c(CSc2cccc(Cl)c2)c1Cl`, the inhibition (viability loss, TRAIL sensitization) was 6.33%. The figure for `COc1ccc(C(=O)Nc2ccc(-n3nncc3C(C)(C)C)cc2)cc1` is -20.3%; for `Cc1cccc(-n2ncc(Cl)c(Cl)c2=O)c1` it is 95.2% (active); for `COc1ccc(C(C)(O)c2nc(-c3cc(F)cc(F)c3)cs2)cc1` (configuration not stated) it is 21%. As for `O=C(CSC(=S)N1CCCCC1)c1c(F)cccc1F`, the figure is 3.44%. The figure for `CCCNc1c(N)c(=O)c1=O` is -1.54%; for `Cc1nc2cc(S(=O)(=O)C(F)(F)F)ccc2s1` it is 15.9%. As for `Cc1ccc(C(=O)N/C(=C/c2ccco2)C(=O)NCCc2c[nH]c3ccccc23)cc1C`, the inhibition (viability loss, TRAIL sensitization) is -2.25%. The figure for `CC1(C(=O)NS(=O)(=O)C2CC2)CCCN(C(=O)CSc2ccccc2)C1` (configuration not stated) is -10.3%. With `CN(C(=O)CN1C(=O)/C(=C/c2ccc(Cl)cc2)SC1=S)C1CCS(=O)(=O)C1` (configuration not stated), the inhibition (viability loss, TRAIL sensitization) is 10.1%. Consider `COC(=O)c1ccc(C2C3=C(Nc4nnnn42)c2ccccc2OC3)cc1` (configuration not stated), for which the inhibition (viability loss, TRAIL sensitization) was -2.52%.

With `CC(/C=C/C1(O)C(C)CC(=O)CC1(C)C)OC1OC(CO)C(O)C(O)C1O` (configuration not stated), the inhibition (viability loss, TRAIL sensitization) was 14.6%. As for `COc1cccc(/C=C/c2ccc3ccccc3n2)c1OC(C)=O`, the inhibition (viability loss, TRAIL sensitization) was 65.1% (active). `Cc1ccc(-c2cn3cc([N+](=O)[O-])ccc3n2)cc1`: the inhibition (viability loss, TRAIL sensitization) was 56.8% (active). For `O=C(C[C@H]1C/C=C\C[C@@H](NC(=O)OCC2c3ccccc3-c3ccccc32)C(=O)O[C@@H](c2ccccc2)CNC1=O)N[C@H](CO)Cc1ccccc1`, the inhibition (viability loss, TRAIL sensitization) is 73.9% (active). With `COc1ccc(-c2nc(-c3ccccc3)no2)c(OC)c1`, the inhibition (viability loss, TRAIL sensitization) was 83% (active). For the compound `C[C@H]1COc2cc(N3CCSCC3)ccc2S(=O)(=O)N1`, the inhibition (viability loss, TRAIL sensitization) is -6.12%.

On to `CN(C)CCNC(=O)c1cccc(-c2cnc3c(NC=O)cc(-c4cccc(C(F)(F)F)c4)cn23)c1`, for which the inhibition (viability loss, TRAIL sensitization) is 59.1% (active). As to `CCOC(=O)C/C(C)=N\Nc1ccc([N+](=O)[O-])cc1[N+](=O)[O-]`, the inhibition (viability loss, TRAIL sensitization) was -7.23%. With `Cc1cc(C(=O)NCCc2ccc(Cl)cc2)c(C)o1`, the inhibition (viability loss, TRAIL sensitization) was -14.9%. Regarding `Cc1c(C(=O)NCCN(C)C)oc2ccc(S(=O)(=O)N3CCCC3)cc12`, the inhibition (viability loss, TRAIL sensitization) was -7.61%.

As for `CCCc1cc(C(=O)Nc2ccc(C(=O)OC)cc2)cs1`, the inhibition (viability loss, TRAIL sensitization) was -5.01%. As for `COc1ccc2occ(C(=O)c3ccc(N=C(C)N(C)C)cc3)c2c1`, the inhibition (viability loss, TRAIL sensitization) was 10.5%. Take `CC(=O)Nc1ccc(S(=O)(=O)NC(C)C(=O)OCCOc2ccc(F)cc2)cc1` (configuration not stated): the inhibition (viability loss, TRAIL sensitization) was -1.76%. Take `Cn1c(=NC(=O)c2ccco2)sc2cccc(F)c21`: the inhibition (viability loss, TRAIL sensitization) is 47.7%. Regarding `OC[C@@H]1CN(Cc2ccc(Cl)cc2)C[C@H](n2cnc3c(NCc4ccncc4)ncnc32)O1`, the inhibition (viability loss, TRAIL sensitization) is 0.808%. `CCOc1ccc(Br)cc1S(=O)(=O)Nc1ccc(C(=O)OC(C)C(=O)N(C)c2ccccc2)cc1` (configuration not stated): the inhibition (viability loss, TRAIL sensitization) is 9.56%.

Take `COc1cccc(-c2cc3nc(NCCOc4ccccc4Cl)n(C)c(=O)c3s2)c1`: the inhibition (viability loss, TRAIL sensitization) was -1.03%. `CCN(C(=O)COc1ccc(C(=O)c2ccccc2)cc1)c1ccccc1`: the inhibition (viability loss, TRAIL sensitization) is 5.81%. For the compound `CC(C)C[C@H]1CNC(=S)N1C[C@H]1CCCN1C[C@H](Cc1ccc(O)cc1)N1C[C@H](Cc2ccc(O)cc2)N(CC2CCCCC2)C1=S`, the inhibition (viability loss, TRAIL sensitization) is 9.11%.

For `COC(C(=O)Nc1ccc(S(=O)(=O)Nc2ccc(C)c(C)c2)cc1)c1ccccc1` (configuration not stated), the inhibition (viability loss, TRAIL sensitization) was 5.37%.

Take `Cc1noc(C)c1CSCC(=O)Nc1nc2ccc(Oc3ccccc3)cc2s1`: the inhibition (viability loss, TRAIL sensitization) was -12.9%.

In the case of `O=C(CN1C(=O)c2ccccc2S1(=O)=O)N1CCc2ccccc21`, the inhibition (viability loss, TRAIL sensitization) was 61.8% (active). The figure for `CC1(C)CC(=O)C=C(NC2CC(C)(C)NC(C)(C)C2)C1` is -7.42%; for `CN(C)N=Nc1ccc2nc[nH]c2c1` it is -7.76%; for `COc1ccc(N2CCN(C(CNS(=O)(=O)c3ccc(C)cc3)c3ccccc3)CC2)cc1` (configuration not stated) it is -6.83%. Take `CSCCC(NS(=O)(=O)c1ccccc1F)C(=O)N1CC=C(c2ccccc2)CC1` (configuration not stated): the inhibition (viability loss, TRAIL sensitization) was 15.4%. Consider `Cc1nc(C(F)(F)F)ccc1C(=O)N1CCC1(C)C(=O)NS(=O)(=O)c1ccccc1` (configuration not stated), for which the inhibition (viability loss, TRAIL sensitization) was -0.681%. `Cc1cc(Cl)c2oc(C(=O)N3CCC(O)(c4ccccc4)CC3)c(C)c2c1`: the inhibition (viability loss, TRAIL sensitization) was 12.6%. Regarding `O=C(NC1CCCCC1)C(c1cc2ccccc2o1)n1c(=O)c(-c2ccco2)nc2ccccc21` (configuration not stated), the inhibition (viability loss, TRAIL sensitization) is 1.96%.

`Cc1cc(C)n2nc(C(=O)OCC(=O)N(C)CC(=O)Nc3ccc(F)cc3)nc2n1`: the inhibition (viability loss, TRAIL sensitization) is 2.14%.

Regarding `Cc1ccc(-c2cn3cc(C)ccc3n2)cc1`, the inhibition (viability loss, TRAIL sensitization) was 87.8% (active). The figure for `Cc1ccc(Cc2c(-c3ccccc3)nc3ccc(Cl)cn23)cc1` is 8.97%; for `CCOc1ccc(NC(=O)C2CCCN(C(=O)Nc3ccccc3)C2)cc1` (configuration not stated) it is -15.9%.
